# Active and inactive are the calls of the source.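 The calls were made as follows: active = half-effect concentration at most 10 µM, response change at least 30% across doses, and a curve fit passing quality checks; inactive = the rest.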
# Molecular target: Cell division control protein 42 homolog (Homo sapiens) (UniProt P60953)
# Experiment: inhibition of fluorescent GTP binding to wildtype Cdc42 – biochemical, protein source comparison, flow cytometry beads, Bodipy-FL-GTP, mechanism study for Ras-family GTPase inhibitor project, late-stage follow-up (AID 720688)
# Conditions: GST-Cdc42 beads; protein source 1, at 100 µM (top of the series)
# Sequence of Cell division control protein 42 homolog (Homo sapiens) (P60953 whole entry, looked up): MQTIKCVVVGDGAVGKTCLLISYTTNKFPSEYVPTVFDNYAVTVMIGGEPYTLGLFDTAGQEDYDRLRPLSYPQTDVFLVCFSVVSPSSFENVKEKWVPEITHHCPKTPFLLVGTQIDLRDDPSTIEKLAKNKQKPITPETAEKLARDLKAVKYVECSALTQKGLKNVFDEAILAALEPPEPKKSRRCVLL
row,SMILES,outcome
1,CC1(C)Cc2c(sc(NC(=S)NC(=O)c3cccc(N=[N+]=[N-])c3)c2C(=O)O)CO1,inactive
2,CC1(C)Cc2c(sc(NC(=S)NC(=O)c3ccc(N=[N+]=[N-])cc3)c2C(=O)O)CO1,inactive

# Reference: PubChem BioAssay AID720688 (NMMLSC, 2013)
